Assay outcomes as filed in PubChem BioAssay.
Sampled rows, rich in hits. Any-hit rate of the full collection: about 27%.
Cav3 T inh = inhibitors of human Cav3.2 T-type calcium channel; Cav3.2-expressing cells, Fluo-4 calcium fluorescence FDSS; active compounds read low; O95180; AID 449739; B-score at 10 µM; 100,000 tested, 4% active;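 active = single-dose well whose peak fluorescence ratio is a statistical outlier from its plate by either plate-standardised score or position-corrected B-score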
CYP2C9 act = CYP2C9 (human) activation. P11712. activation factor at 5 µM. 96,000 tested, 1.4% active. recombinant CYP2C9, luciferin-H conversion, luminescence; active compounds read high; factor 1 = untreated enzyme, 0 = blocked;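 active = activation factor of 2 or more for CYP2C9 at a 5 µM dose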
Target sequence (P11712 whole entry, looked up): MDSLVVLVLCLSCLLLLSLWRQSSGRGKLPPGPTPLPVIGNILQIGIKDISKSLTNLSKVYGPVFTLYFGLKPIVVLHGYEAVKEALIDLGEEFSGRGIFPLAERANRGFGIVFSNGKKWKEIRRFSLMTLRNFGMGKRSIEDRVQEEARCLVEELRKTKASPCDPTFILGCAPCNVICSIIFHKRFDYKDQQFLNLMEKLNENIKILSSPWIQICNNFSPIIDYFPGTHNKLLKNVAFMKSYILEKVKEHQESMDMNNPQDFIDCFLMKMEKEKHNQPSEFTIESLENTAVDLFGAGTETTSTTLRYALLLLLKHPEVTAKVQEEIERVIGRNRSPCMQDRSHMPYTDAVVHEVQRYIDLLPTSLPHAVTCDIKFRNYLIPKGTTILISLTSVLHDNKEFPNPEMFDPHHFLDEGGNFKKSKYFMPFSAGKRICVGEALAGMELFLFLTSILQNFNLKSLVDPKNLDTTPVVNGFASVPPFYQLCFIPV
CYP2C19 inh = inhibitors of human CYP2C19 | CYP2C19 Supersomes, luciferin-H EGE luminescence, 30 min | 96,000 tested, 21% active | inhibition, % at 5 µM | P33261;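 active = CYP2C19 inhibition above a set limit at 5 µM in the primary screen, cut at about 50% in these data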
CYP2C9 inhib = inhibitors of human CYP2C9 | CYP2C9 Supersomes, luciferin-H conversion, luminescence | 96,000 tested, 20% active | P11712 | inhibition, % at 5 µM;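 active = blocking of liver enzyme CYP2C9 beyond about 50% at 5 µM, limit read from the data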
CYP2C19 act = cytochrome P450 2C19 (human) activation. P33261. recombinant CYP2C19, luciferin-H EGE luminescence; active compounds read high; 0 = fully inhibited enzyme, 1 = untreated enzyme. activation factor at 5 µM. 96,000 tested, under 10 active;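 active = activation factor of at least 2 at 5 µM in the primary screen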
Of the large screens only hits and unclear results are named; the others gave an inactive call.

COc1ccc(CCNC(=O)CCN2C(=O)C3CC=CCC3C2=O)cc1OC (centres undefined)	none (no result: CYP2C9 act, CYP2C19 inh, CYP2C9 inhib, CYP2C19 act)
CCCOC(=S)Nc1ccccc1	CYP2C19 inh 62.5
CC(=O)N1CCN=C1SCc1ccccc1F	none
CCCNC(=O)c1cc(OC)c(OC)cc1[N+](=O)[O-]	none
O=C(CC1SC(=Nc2ccccc2)N(CCCO)C1=O)Nc1ccc(Cl)cc1 (centres undefined)	CYP2C19 inh 73, CYP2C9 inhib 88
Cc1nc2c(C)cccn2c1C(=O)c1ccccc1	none
Cn1c(CN2CCOCC2)nnc1SCC(=O)NC1CCCCC1	none (no result: CYP2C9 act, CYP2C19 inh, CYP2C9 inhib, CYP2C19 act)
COc1ccc(-c2cn[nH]c2N)c(OC)c1	none
Cc1ccc(S(=O)(=O)N2CCC(n3nnc4cc(C)ccc43)CC2)cc1	none (no result: CYP2C9 act, CYP2C19 inh, CYP2C9 inhib, CYP2C19 act)
Cc1ccc(C(=O)Nc2sc3c(c2C(=O)NCc2ccco2)CCCC3)cc1	CYP2C9 inhib 65
Cc1ccc2[nH]c(=O)c(CNC(C)C)cc2c1	none
O=C(COC(=O)CCCN1C(=O)c2ccccc2C1=O)Nc1ncc(Cl)cc1Cl	CYP2C19 inh 54, CYP2C9 inhib 57
Cn1c(Sc2ccccc2Cl)c(C=O)c2ccccc21	none (no result: Cav3 T inh)
O=C(c1ccc2c(c1)N(Cc1ccccc1)CCS2)N1CCCCC1	Cav3 T inh -8.3
Cn1c(Oc2ccc(Cl)cc2)c(C=O)c2ccccc21	CYP2C19 inh 57.7
CCOC(=O)c1ccccc1NC(=O)CN(c1ccccc1OCC)S(C)(=O)=O	none
C=CCn1c(Cc2csc(N)n2)nnc1SCC(=O)Nc1ccccc1C(F)(F)F	CYP2C19 inh 53.2
COc1cccc(NS(=O)(=O)c2ccc3c(c2)n(C)c(=O)c(=O)n3C)c1	none
COc1ccc(NC(C)=O)cc1NC(C)C(=O)Nc1cccc2ccccc12 (centres undefined)	CYP2C19 inh 67, CYP2C9 inhib 82
Cc1ccc(Nc2nc(N)nc(CN3CCN(Cc4ccc5c(c4)OCO5)CC3)n2)cc1	CYP2C19 inh 52
CN(C)S(=O)(=O)c1cccc(C(=O)OCC(=O)Nc2sccc2C#N)c1	none
O=C(O)CC1(c2ccccc2)C(=O)c2ccccc2C1=O	none
O=C(Nc1nc(-c2ccccc2)cs1)c1cccc(S(=O)(=O)N2CCN(Cc3ccccc3)CC2)c1	CYP2C19 inh 53, CYP2C9 inhib 90 (no result: Cav3 T inh)
Cc1ccc(S(=O)(=O)N2CCCC2C(=O)Nc2nc3ccccc3s2)cc1 (centres undefined)	CYP2C19 inh 97, CYP2C9 inhib 86
O=C1c2[nH]nc(-c3ccccc3O)c2C(c2cccc(O)c2)N1Cc1ccco1 (centres undefined)	Cav3 T inh -4.97
COC(=O)C1=C(C(=O)OC)[C@@H]2Nc3ccccc3[C@@]23C[C@@H](C(=O)OC)N(C(=O)c2cccs2)C3=N1	none (no result: CYP2C9 act, CYP2C19 inh, CYP2C9 inhib, CYP2C19 act)
O=c1c2ccccc2nc2n1C(CSc1ccc(Br)cc1)CN2 (centres undefined)	none (no result: Cav3 T inh)
O=S(=O)(c1ccc2oc3ccccc3c2c1)N1CCCC1	none (no result: CYP2C9 act, CYP2C19 inh, CYP2C9 inhib, CYP2C19 act)
O=C(Nc1ccc(Cl)cc1)C(c1ccccc1)N(CCO)CCO (centres undefined)	CYP2C19 inh 63, CYP2C9 inhib 66
O=C(Nc1ccccc1-c1ccccc1)C1CCCN(c2ncccn2)C1 (centres undefined)	CYP2C19 inh 73.0, CYP2C9 inhib 51.1
CN(C)c1oc(-c2ccc(OCc3ccccc3)cc2)nc1C#N	CYP2C19 inh 80
N/C(Cc1ccc(Cl)cc1)=N\OC(=O)c1ccc2ccccc2c1	none
C=CCNCC(=O)NN=C(c1ccccc1)c1ccccc1	none (no result: Cav3 T inh)
Cc1cccc(C)c1NC(=O)C(c1ccc([N+](=O)[O-])cc1)N1CCCCC1 (centres undefined)	Cav3 T inh -5.6
O=C(COc1ccc(Cl)cc1)NNC(=O)C(=O)N1CCCCC1	none
O=C(Nc1ccccc1C(=O)NCCc1ccccc1)c1ccco1	CYP2C19 inh 53.9, CYP2C9 inhib 71.1
O=C1CC(c2ccncc2)c2cc3c(cc2N1)OCCO3 (centres undefined)	CYP2C19 inh 61, CYP2C9 inhib 59
CCOC(=O)Cc1nnc(NC(=O)CSc2nnc3c4ccccc4n(C(C)C)c3n2)s1	CYP2C19 inh 77.6, CYP2C9 inhib 98.1 (no result: Cav3 T inh)
CCN(CC)S(=O)(=O)c1ccc2c(c1)c(=O)c(C(=O)N1CCN(c3ccccc3)CC1)cn2C	none (no result: CYP2C9 act, CYP2C19 inh, CYP2C9 inhib, CYP2C19 act)
COC(=O)NC1CSCC1OC(=O)CN1C(=O)c2ccccc2C1=O (centres undefined)	none
COC(=O)c1c(NC(=O)c2ccco2)sc2c1C(C(=O)OC)CC2 (centres undefined)	CYP2C9 inhib 62
CCOc1cc(/C=N/NC(=O)COc2ccc(Cl)cc2)ccc1OS(=O)(=O)c1ccccc1	CYP2C19 inh 81.7
C=C(C)COc1ccc(-c2ncncc2Oc2ccc(OC)cc2)c(O)c1	CYP2C19 inh 92.3, CYP2C9 inhib 98.3
CCN(CC)C(=O)C(=O)c1cccn1-c1ccccc1C#N	none
Cc1nnc2sc(-c3ccc(NC(=O)c4ccc(-c5ccc(Cl)cc5Cl)o4)cc3)nn12	none (no result: CYP2C9 act, CYP2C19 inh, CYP2C9 inhib, CYP2C19 act)
O=C(OCC(=O)N1CCc2ccccc21)c1ccc(Cl)nc1	none
CCCOc1ccc(NC(=O)CC2C(=O)N(CC)C(=S)N2Cc2cccs2)cc1 (centres undefined)	CYP2C19 inh 82, CYP2C9 inhib 52
COc1cc(C=O)ccc1OCc1c(C)noc1C	CYP2C19 inh 85
Cc1ccc(S(=O)(=O)Nc2ccc3nc(-c4cccn4C)[nH]c3c2)cc1	Cav3 T inh -5.7, CYP2C19 inh 100, CYP2C9 inhib 100
CCOc1ccc2nc(NC(=O)Nc3cccs3)sc2c1	none (no result: CYP2C9 act, CYP2C19 inh, CYP2C9 inhib, CYP2C19 act)
Cc1ccc(Oc2c(C=O)c3ccccc3n2C)cc1	CYP2C19 inh 67.8
O=c1cc(-c2ccccc2)c2ccccc2[nH]1	none
COc1ccc(CNC(=O)NS(=O)(=O)c2ccc(C)cc2)cc1	none (no result: CYP2C9 act, CYP2C19 inh, CYP2C9 inhib, CYP2C19 act)
Cn1c(SCC(=O)Nc2ccccc2F)nnc1-c1cc2ccccc2o1	none
CN(C)c1ccc(/C=N/NC(=O)CN(c2cccc(Cl)c2)S(C)(=O)=O)cc1Br	CYP2C9 inhib 51
Cc1noc(C)c1COC(=O)CCCOc1ccc(Cl)cc1Cl	CYP2C19 inh 84, CYP2C9 inhib 80
CCc1c(C#N)c(SCCC(=O)Nc2ccc(OC)cc2)nc2c1C(=O)CC(C)(C)C2	CYP2C19 inh 83.0, CYP2C9 inhib 83.5
COc1ccc(S(=O)(=O)NC(C(C)C)C(C)C)cc1OC	none (no result: CYP2C9 act, CYP2C19 inh, CYP2C9 inhib, CYP2C19 act)
CCn1c(SCCC(=O)Nc2ccccc2)nnc1-c1ccc(OC)cc1	CYP2C19 inh 93, CYP2C9 inhib 62
CCOC(=O)C1CCN(Cc2cccc(OC)c2)CC1	CYP2C19 inh 77
COc1cc(C(=O)Nc2sc3c(c2C(=O)NCc2ccco2)CCCC3)cc(OC)c1OC	CYP2C19 inh 61, CYP2C9 inhib 76
O=C(Nc1ccc(NC(=O)C2CC2)nc1)c1ccncc1	CYP2C9 inhib 56
CCN(CC)S(=O)(=O)c1ccc(NC(=O)CC(NC(C)=O)c2ccccc2)cc1 (centres undefined)	CYP2C9 inhib 86
